{"source": "PubChem BioAssay AID504834", "about": "(National Center for Advancing Translational Sciences (NCATS), 2011)", "note": "The campaign covered roughly 320,000 compounds. About 22,000 (6.9%) were called active. Another 27% or so got no clear call; they are omitted. Calls follow the shape of the dose curve; as a rule, active = well fitted inhibition curve with a large enough effect; inconclusive = small, poorly fitted or top-dose-only effect, or another doubt; inactive = no such curve, though single readings can be large or run the other way. Shown is part of a subset that was picked to be rich in actives. A call without a number means that no potency is given here. Potency is read from the fitted curve at half-maximal effect."}
{"assay": "Primary qHTS for delayed death inhibitors of the malarial parasite plastid, 96 hour incubation", "details": "P. falciparum luciferase reporter growth; series mostly up to 28.7 µM", "method_in_brief": "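Luminescence readout: decreased luciferase signal marks inhibited growth of reporter-expressing P. falciparum in infected red cells (2% hematocrit, 0.05% parasitemia final), exposed to compound two generations (96 h, 37 C, 5% CO2).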"}
{"molecule": "N#CC1(NC(=O)COC(=O)CSc2ccc(F)cc2)CCCCC1", "Potency": "inactive"}
{"molecule": "Cc1ccc(-c2nc(CSCC(=O)NC3CCN(Cc4ccccc4)CC3)c(C)o2)cc1", "Potency": "inactive"}
{"molecule": "O=C(NCCO)C(=O)NCC(c1ccc2c(c1)OCO2)N1CCN(c2ccc(F)cc2)CC1", "note": "(centres undefined)", "Potency": "inactive"}
{"molecule": "Cc1cccc(N2CCN(c3ccc(C(N)=O)cc3[N+](=O)[O-])CC2)c1C", "Potency": "inactive"}
{"molecule": "CCN(CC)CCC(c1ccc2c(c1)OCO2)c1c(OC)cc(OC)c2c(-c3ccccc3)cc(=O)oc12", "note": "(centres undefined)", "Potency": "5.22 µM (active)"}
{"molecule": "Cn1c(=O)c2c(nc(Br)n2CCSc2nc3ccccc3o2)n(C)c1=O", "Potency": "inactive"}
{"molecule": "CCOCCCNC(=O)c1c[nH]c2cc(C)ccc2c1=O", "Potency": "inactive"}
{"molecule": "CC(NC(=O)c1ccccc1F)c1cccc2ccccc12", "note": "(centres undefined)", "Potency": "inactive"}
{"molecule": "CCC(CC)C(=O)N1CC(=O)Nc2ccc(Br)cc2C1c1ccccc1", "note": "(centres undefined)", "Potency": "8.28 µM (active)"}
{"molecule": "C=CCNC(=S)NNC(=O)c1ccc(Br)o1", "Potency": "inactive"}
{"molecule": "CNc1nc(SC)nc(N(C#N)CC(=O)OC)n1", "Potency": "8.28 µM (active)"}
{"molecule": "C[N+](C)(C)CCNC(=O)c1c(O)c2c([nH]c1=O)CCCC2", "Potency": "inactive"}
{"molecule": "COc1ccc([C@H]2CC(=O)C=C(/C=C/c3ccccc3)C2)cc1", "Potency": "inactive"}
{"molecule": "COc1ccc(C2C(C(C)=O)=C(O)C(=O)N2Cc2cccnc2)cc1", "note": "(centres undefined)", "Potency": "inactive"}
{"molecule": "O=C(O)Cc1csc(NC(=O)CSc2nnnn2-c2ccc(O)cc2)n1", "Potency": "inactive"}
{"molecule": "COc1ccc(S(=O)(=O)N2CCOC23CCN(S(=O)(=O)c2ccc([N+](=O)[O-])cc2)CC3)cc1", "Potency": "11.7 µM (active)"}
{"molecule": "O=C(CCC1CCCN(C(=O)Cc2ccc(F)cc2)C1)N1CCN(c2ccccn2)CC1", "note": "(centres undefined)", "Potency": "inactive"}
{"molecule": "CC(C)n1c(=O)c(C=Nc2ccc(Br)cc2)c(O)n(Cc2ccco2)c1=O", "Potency": "10.4 µM (active)"}
{"molecule": "O=C(Nc1ncccc1O)c1ccc(S(=O)(=O)N2CCCC2)cc1", "Potency": "2.08 µM (active)"}
{"molecule": "O=C(N/N=C/c1ccccc1O)C1CCCC1", "Potency": "inactive"}
{"molecule": "CC1CC(C)(C)n2c(O)c(N=NC(N)=S)c3cccc1c32", "note": "(centres undefined)", "Potency": "inactive"}
{"molecule": "Nc1cc(OC(=O)c2ccccc2Br)nn1S(=O)(=O)c1ccccc1", "Potency": "inactive"}
{"molecule": "COc1ccccc1CNC(=O)CCCN1C(=O)NC2(CCCC2)C1=O", "Potency": "inactive"}
{"molecule": "COc1ccc(C2=NOC(C(=O)NCc3ccco3)C2)cc1OC", "note": "(centres undefined)", "Potency": "inactive"}
{"molecule": "O=C(Nc1ccc(NC(=O)c2ccc3c(c2)OCO3)cc1)c1cccc(Cl)c1", "Potency": "inactive"}
{"molecule": "O=C(Nc1cccnc1Cl)c1cc(-c2ccccc2O)on1", "Potency": "inactive"}
{"molecule": "Cc1ccc(-n2ncc3c2ncn2nc(-c4ccco4)nc32)c(C)c1", "Potency": "inactive"}
{"molecule": "O=C(c1cccs1)N1CCN(Cc2ccc3c(c2)OCO3)CC1", "Potency": "inactive"}
{"molecule": "COc1ccccc1C1CCN(C(=S)Nc2ccc(Br)cc2)CC1", "Potency": "inactive"}
{"molecule": "CCn1c(SCC(=O)Nc2ccc3c(c2)OCCO3)nnc1-c1ccncc1", "Potency": "inactive"}
{"molecule": "COc1ccc(N2CCN(C(=O)C3CCN(C(=O)c4ccccc4Cl)CC3)CC2)cc1", "Potency": "inactive"}
{"molecule": "CC(C)CC(=O)Nc1nnc(S(=O)(=O)N(C)c2ccc(Cl)cc2)s1", "Potency": "inactive"}
{"molecule": "CC1(c2ccc(Cl)cc2)NC(=O)N(CC(=O)c2ccc3c(c2)OCO3)C1=O", "note": "(centres undefined)", "Potency": "inactive"}
{"molecule": "Cc1ccnc(NC(=O)CCNS(=O)(=O)c2ccc(C)c(C)c2)c1", "Potency": "inactive"}
{"molecule": "O=C(Nc1nnc(-c2ccc(F)cc2)s1)c1c(F)cccc1Cl", "Potency": "inactive"}
{"molecule": "O=c1[nH]c(NCCO)nnc1Cc1ccc(Cl)cc1", "Potency": "inactive"}
{"molecule": "Cc1ccc(C(=O)N/C(=C/c2ccc(-c3cccc([N+](=O)[O-])c3)o2)C(=O)NCCCN(C)C)cc1", "Potency": "inactive"}
{"molecule": "Cn1c(CNC(=O)c2ccco2)nnc1SCC(=O)N1CCN(c2ccccc2)CC1", "Potency": "inactive"}
{"molecule": "Nc1nc(SCC(=O)Nc2ccc(Cl)cc2C(F)(F)F)n[nH]1", "Potency": "inactive"}
{"molecule": "CCC(C)[C@H]1COCCS(=O)(=O)N1Cc1ccc(C)cc1", "note": "(some centres undefined)", "Potency": "inactive"}
{"molecule": "COC(=O)c1ccc(-n2cnc3ccccc32)nc1", "Potency": "inactive"}
{"molecule": "Cc1cc(C)n(-c2ccc(NC(=O)C3CCCCN3C(=O)c3cccs3)cc2)n1", "note": "(centres undefined)", "Potency": "inactive"}
{"molecule": "COc1ccc(-c2nn(-c3ccccc3)cc2/C=N/Nc2ccccn2)cc1OC", "Potency": "3.7 µM (active)"}
{"molecule": "O=C(NCc1ccccc1Cl)c1ccc2c(=O)n(CC3CCCO3)c(=S)[nH]c2c1", "note": "(centres undefined)", "Potency": "inactive"}
{"molecule": "O=C(NCCCNC(=O)c1ccccc1Cl)c1cnccn1", "Potency": "inactive"}
{"molecule": "Cc1cc(C)c(S(=O)(=O)N2CCCC2CNC(=O)c2ccc3c(c2)OCO3)c(C)c1", "note": "(centres undefined)", "Potency": "11.7 µM (active)"}
{"molecule": "Cc1ccccc1N1CC(C(=O)Nc2ccc3c(c2)OCO3)CC1=O", "note": "(centres undefined)", "Potency": "inactive"}
{"molecule": "CSC1=NC2(C)CCCCC2C12C=CC(=O)C=C2", "note": "(centres undefined)", "Potency": "13.1 µM (active)"}
{"molecule": "COc1ccc(N(CC(=O)Nc2ccc(F)c(F)c2)S(=O)(=O)c2c(C)[nH]c(=O)[nH]c2=O)cc1", "Potency": "inactive"}
{"molecule": "Nc1cccc(-c2cc(-c3ccccc3)nc(-c3cccc(N)c3)n2)c1", "Potency": "10.4 µM (active)"}
{"molecule": "O=C(NCc1cccnc1)c1cn(-c2ccccc2)nc1-c1cccs1", "Potency": "inactive"}
{"molecule": "O=C(OCC(=O)c1cccs1)c1ccc([N+](=O)[O-])o1", "Potency": "inactive"}
{"molecule": "Cc1ccc(S(=O)(=O)N2CCN(C)CC2)cc1", "Potency": "inactive"}
{"molecule": "Nc1nnn(CC(=O)N/N=C/c2ccccc2)n1", "Potency": "inactive"}
{"molecule": "CN1C(=O)[C@H]2[C@@H](C3CC3)N3C(=O)CN(Cc4ccccc4)C(=O)[C@@]3(C)[C@H]2C1=O", "Potency": "inactive"}
{"molecule": "COc1ccc(C2=NS(=O)(=O)N(C)C(C(=O)N3CCCCC3)=C2)cc1", "Potency": "inactive"}
{"molecule": "CCc1nn(CCCC(=O)NC(C)c2ccccc2)c(=O)c2cc3occc3n12", "note": "(centres undefined)", "Potency": "inactive"}
{"molecule": "COc1cccc(NC(=O)C2CCCN(c3ncnc4c3nc3n4CCCCC3)C2)c1", "note": "(centres undefined)", "Potency": "8.28 µM (active)"}
{"molecule": "CC(=O)c1ccc(S(=O)(=O)NC2CC(=O)N(c3ccc4c(c3)OCCO4)C2)cc1", "note": "(centres undefined)", "Potency": "inactive"}
{"molecule": "Cc1ccc(OCC(=O)NCCCNC(=O)c2cccnc2)cc1C", "Potency": "inactive"}
{"molecule": "Cc1cccc(C(=O)NC(=S)N(C)C2CCCCC2)c1", "Potency": "inactive"}
{"molecule": "O=C(O)c1c(NC(=O)N2CCCC2)sc2c1CCCC2", "Potency": "inactive"}
{"molecule": "CCOC(=O)C1CCN(c2ncnc3c2c(-c2ccccc2)cn3-c2ccc(C)cc2)CC1", "Potency": "inactive"}
{"molecule": "O=C(CN1C(=O)NC2(CCCC2)C1=O)OCCOc1ccc(F)cc1", "Potency": "inactive"}
{"molecule": "COc1cccc(N(CC(=O)NC2CCCC2)C(=O)Cn2nnc(-c3ccc(C)o3)n2)c1", "Potency": "11.7 µM (active)"}
{"molecule": "O=C(CSc1ccc(-c2ccc(Br)cc2)nn1)NCC1CCCO1", "note": "(centres undefined)", "Potency": "inactive"}
{"molecule": "COc1ccc(-c2sc3ccc(OC)cc3c2C#Cc2ccccn2)cc1", "Potency": "2.33 µM (active)"}
{"molecule": "CCOC(=O)c1ccccc1NC(=O)COC(=O)C(Cc1c[nH]c2ccccc12)NC(C)=O", "note": "(centres undefined)", "Potency": "inactive"}
{"molecule": "Cc1ccc(S(=O)(=O)N(C)c2nc3ccccc3n3c(C(C)C)nnc23)cc1", "Potency": "11.7 µM (active)"}
{"molecule": "CCCc1cc(=O)oc2c(C)c(OCC(=O)Nc3ccccn3)ccc12", "Potency": "inactive"}
{"molecule": "CCc1ccc(N(CC(=O)NCc2cccnc2)S(=O)(=O)c2ccccc2)cc1", "Potency": "inactive"}
{"molecule": "O=S(=O)(NCc1cccnc1)c1ccc(Cl)nc1", "Potency": "inactive"}
{"molecule": "COc1cccc(CN2CCNC(=O)C2CC(=O)N(C)CCc2ccccn2)c1", "note": "(centres undefined)", "Potency": "inactive"}
{"molecule": "CCOc1cc(C)ccc1OCc1nnc(SCC(=O)Nc2cccc(C(=O)O)c2)n1-c1ccccc1", "Potency": "inactive"}
{"molecule": "Cc1cccc(CC(=O)Nc2c3c(nn2-c2cccc(Cl)c2)CS(=O)C3)c1", "note": "(centres undefined)", "Potency": "inactive"}
{"molecule": "O=c1[nH]c(SCc2cccc(F)c2)nc2ccccc12", "Potency": "inactive"}
{"molecule": "CCCCC(CCC(=O)Nc1ccc(C(=O)OCC)cc1)C(=O)O", "note": "(centres undefined)", "Potency": "inactive"}
{"molecule": "CCn1cc(CN2CCC(n3nccc3NC(=O)CCCc3ccccc3)CC2)c(C)n1", "Potency": "inactive"}
{"molecule": "FC(F)(F)c1ccnc(Oc2ccc(C3=NCCS3)cc2)c1", "Potency": "inactive"}
{"molecule": "O=C(NC(=O)c1ccccc1)Nc1ccccc1O", "Potency": "inactive"}
{"molecule": "COc1ccc(S(=O)(=O)NCC(=O)NCc2cc(=O)n(C)c(=O)n2C)cc1F", "Potency": "inactive"}
{"molecule": "CC(C)C(NS(=O)(=O)c1cccs1)C(=O)Nc1nc(C(C)(C)C)cs1", "note": "(centres undefined)", "Potency": "13.1 µM (active)"}
{"molecule": "CN(CC(=O)Nc1cccc(F)c1)C(=O)C1CC(=O)N(CCc2ccccc2)C1", "note": "(centres undefined)", "Potency": "inactive"}
{"molecule": "CN(C(=O)COC(=O)c1ccc(Br)o1)c1c(N)n(Cc2ccccc2)c(=O)[nH]c1=O", "Potency": "inactive"}
{"molecule": "C=CCn1cc(Cl)cc(C(=O)Nc2ccccc2)c1=O", "Potency": "inactive"}
{"molecule": "Cc1nc2nc(C)c(CCC(=O)N3CCC4(CC3)OCCO4)c(C)n2n1", "Potency": "11.7 µM (active)"}
{"molecule": "Cc1occc1-c1nnc(SCC(=O)NC2CCCCC2)o1", "Potency": "inactive"}
{"molecule": "COC(=O)CN1C(=O)[C@H]2[C@@H](/C=C/c3ccccc3)N3C(=O)CN(CC4CC4)C(=O)[C@@]3(Cc3ccccc3)[C@H]2C1=O", "Potency": "inactive"}
{"molecule": "CCOC(=O)c1nnn(-c2nonc2-n2cccc2)c1CN1CCC(C(=O)OCC)CC1", "Potency": "0.928 µM (active)"}
{"molecule": "CC(=O)Nc1cccc(OCC(=O)/C=C2\\N(C)c3ccccc3C2(C)C)c1", "Potency": "0.828 µM (active)"}
{"molecule": "N#C/C(=C\\c1cccnc1)C(=O)Nc1ccc(SC(F)F)cc1", "Potency": "inactive"}
{"molecule": "CC(C)(C)c1ccc(SCCc2ccncc2)cc1", "Potency": "inactive"}
{"molecule": "Cc1cccc(N2CC(C(=O)Nc3ccccc3N3CCCC3)CC2=O)c1C", "note": "(centres undefined)", "Potency": "5.22 µM (active)"}
{"molecule": "CCOC(=O)c1cn[nH]c1NC(=S)Nc1ccccc1", "Potency": "inactive"}
{"molecule": "COc1ccc(N(C)S(=O)(=O)c2cccc3nsnc23)cc1", "Potency": "inactive"}
{"molecule": "C=CCOc1ccc(/C=C/C(=O)OCC(=O)NCC2CCCO2)cc1", "note": "(centres undefined)", "Potency": "inactive"}
{"molecule": "O=S(=O)(c1ccc2c(c1)OCCO2)N1CCc2ccccc21", "Potency": "inactive"}
{"molecule": "O=C(Oc1ccc(Br)cc1)c1cccnc1", "Potency": "inactive"}
{"molecule": "CN(CCOc1ccc(Br)cc1)CC(=O)Nc1cccc(S(=O)(=O)NC2=NCCC2)c1", "Potency": "inactive"}
